Inconclusive results are not listed. Entries that show only a call come without a potency. Activity calls are given as the source filed them. Calls come from the whole dose curve; as a rule, active = well fitted curve in the direction sought with a large enough effect in the repeat runs; inconclusive = weak or mixed curves; inactive = no such curve, though single readings can be large; an effect the other way counts as inactive or inconclusive.
Potency is the fitted concentration of half-maximal effect.

Nuclear receptor subfamily 1 group I member 3 (Homo sapiens), sequence (Q14994 whole entry, looked up): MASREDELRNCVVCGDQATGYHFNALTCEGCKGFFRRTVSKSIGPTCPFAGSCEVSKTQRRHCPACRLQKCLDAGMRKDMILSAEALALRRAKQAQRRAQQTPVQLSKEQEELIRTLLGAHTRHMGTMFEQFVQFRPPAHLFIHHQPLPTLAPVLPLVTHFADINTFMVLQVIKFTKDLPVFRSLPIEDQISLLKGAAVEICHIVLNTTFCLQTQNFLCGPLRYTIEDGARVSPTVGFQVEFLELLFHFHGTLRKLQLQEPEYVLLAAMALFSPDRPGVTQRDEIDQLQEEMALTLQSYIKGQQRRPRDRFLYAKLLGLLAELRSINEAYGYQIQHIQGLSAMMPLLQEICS

System in one assay: not listed separately
Description: qHTS assay to identify small molecule antagonists of the constitutive androstane receptor (CAR) signaling pathway - cell viability counter screen (AID 1224837). Note: nearly all actives have a fitted effect of over 45% in size. Particulars: HepG2-CYP2B6-hCAR viability, CellTiter-Fluor, 23 h, co-treated with 50 nM CITCO; series mostly up to 92.4 µM. A digest of the protocol: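 Cytotoxicity counter-screen: CellTiter-Fluor fluorescence after 23 h compound exposure (15-point qHTS) in double-stable HepG2-CYP2B6-hCAR cells, with 50 nM CITCO added.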
For orientation: In qHTS, concentration-response curves come from the screen itself.
In the case of `Oc1cccc(Nc2ccccc2)c1`, the Potency result was “inactive”.
For the compound `Cc1cc2c(OCC(CNC(C)(C)C)OC(=O)c3ccccc3)cccc2[nH]1` (stereo not drawn), the Potency result was “inactive”.
For the compound `CCC1(CO)COCOC1`, the Potency result was “inactive”.
As for `CC(C)(C)C(=O)C(=O)O`, the Potency entry is “inactive”.
For `CCCCOc1ccc(OCCCN2CCOCC2)cc1`, the Potency result is “inactive”.
The same measure, in the same setting: the result for `O=[N+]([O-])c1cc(C2CCCCC2)c(O)c([N+](=O)[O-])c1` reads 15.3 µM (active).
For `CN1CCCC(n2nc(Cc3ccc(Cl)cc3)c3ccccc3c2=O)CC1` (stereo not drawn), the Potency is 16.8 µM (active).
The same measure, in the same setting: the result for `C(=C\c1ccccc1)/c1ccccc1` reads “inactive”; that for `Clc1cc(Cl)nc(Cl)n1`, “inactive”.
`O=C1NCCN1CCO`: the Potency result was “inactive”.
Regarding `CCCCCCCCOc1ccc(C(=O)O)cc1`, the Potency entry is “inactive”.
Consider `Oc1c(I)cc(I)c2cccnc12`, for which the Potency result is “inactive”.
Take `CCOC(=O)c1ccc(I)cc1`: the Potency result was “inactive”.
Still for that read-out and setting: the result for `Cc1cc(O)ccc1O` reads “inactive”.
Still for that read-out and setting: the result for `c1csc(SSc2cccs2)c1` reads 48.6 µM (active); that for `O=C1c2ccccc2C(=O)c2c(O)c(O)cc(O)c21`, “inactive”.
Take `CCOC(=O)/C=C/C(=O)OCC`: the Potency result was “inactive”.
Take `CCCCCCCC/C=C\CCCCCCCCO`: the Potency entry is “inactive”.
Consider `O=C1Cc2cc(Cl)ccc2N1`, for which the Potency result is “inactive”.
On to `CC(C)COCC(CN(Cc1ccccc1)c1ccccc1)N1CCCC1` (stereo not drawn), for which the Potency is 29.8 µM (active).
In the case of `C=CC(=O)[O-].C=CC(=O)[O-].[Zn+2]`, the Potency entry is “inactive”.
Consider `Nc1nnc(-c2ccc([N+](=O)[O-])o2)o1`, for which the Potency was 48.6 µM (active).
`C=C1CCC2CC1C2(C)C` (stereo not drawn): the Potency entry was “inactive”.
On to `O=C(O)c1cccc(-c2noc(-c3ccccc3F)n2)c1`, for which the Potency result is “inactive”.
As to `CC(=O)OCCN(CCOC(C)=O)c1ccc(N=Nc2ccc([N+](=O)[O-])cc2C#N)cc1`, the Potency result was “inactive”.
`O=c1[nH]c2ccc(Cl)cc2o1`: the Potency result was “inactive”.
Still for that read-out and setting: the result for `CCc1ccccc1` reads “inactive”.
Consider `CCC(C)COC(C)=O` (stereo not drawn), for which the Potency result was “inactive”.
For `C=C(C)[C@@H]1CCC2=CCC[C@@H](C)[C@]2(C)C1`, the Potency entry was “inactive”.
On to `O=C(Cn1ccnc1[N+](=O)[O-])NCCO`, for which the Potency entry was “inactive”.
Turning to `C[C@@H]1CN(CCCn2c3ccccc3c3ccccc32)C[C@H](C)N1`, the Potency was 26.6 µM (active).
Still for that read-out and setting: the result for `C[C@]1(Cn2ccnn2)[C@H](C(=O)O)N2C(=O)C[C@H]2S1(=O)=O` reads “inactive”.
For `O=C(/C=C/c1ccccc1)OCCc1ccccc1`, the Potency entry is “inactive”.
Consider `CCCCN1CCCC1C(=O)Nc1c(C)cc(C)cc1C` (stereo not drawn), for which the Potency entry was “inactive”.
As to `Cc1ccc(C(C)(C)O)cc1`, the Potency entry is “inactive”.
`CCCCN(CCCC)C(C(N)=O)c1ccc(OC)cc1` (stereo not drawn): the Potency result is “inactive”.
Turning to `CCCCN(CCN(CCCC)C(=O)N1CCOCC1)C(=O)N1CCOCC1`, the Potency entry is “inactive”.
On to `CC1CC(OC(=O)C(O)c2ccccc2)CC(C)(C)N1C` (stereo not drawn), for which the Potency result is “inactive”.
In the case of `OCCN1CCN(CCCN2c3ccccc3Sc3ccc(Cl)cc32)CC1`, the Potency is 29.8 µM (active).
As to `CCCCCC[C@@H](O)C/C=C\CCCCCCCC(=O)OCC(O)CO` (stereo partly drawn), the Potency result was “inactive”.

Another assay has as its target Nuclear receptor subfamily 1 group I member 3 (Homo sapiens) (UniProt Q14994). Description: qHTS assay to identify small molecule antagonists of the constitutive androstane receptor (CAR) signaling pathway (AID 1224838).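 Note: HepG2 cells stably expressing hCAR with CYP2B6 luciferase reporter stimulated by CITCO; nearly all actives have a fitted effect of over 40% in size.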 Particulars: HepG2-CYP2B6-hCAR luciferase, CITCO-stimulated, 24 h; series mostly up to 92.4 µM. In outline: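 Antagonism measured as luciferase signal (ONE-Glo, 30 min, room temperature) in CAR-stimulated cells: HepG2-CYP2B6-hCAR double-stable line exposed 24 hr at 37 C to compound in a 15-point series plus 50 nM CITCO.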
With `Oc1cccc(Nc2ccccc2)c1`, the Potency result is “inactive”.
In the case of `Cc1cc2c(OCC(CNC(C)(C)C)OC(=O)c3ccccc3)cccc2[nH]1` (stereo not drawn), the Potency result is “inactive”.
On the same count and under the same terms, the result for `CC(C)(C)C(=O)C(=O)O` reads “inactive”; that for `CCCCOc1ccc(OCCCN2CCOCC2)cc1`, “inactive”; that for `C(=C\c1ccccc1)/c1ccccc1`, “inactive”.
Take `Clc1cc(Cl)nc(Cl)n1`: the Potency entry was “inactive”.
The same measure, in the same setting: the result for `O=C1NCCN1CCO` reads “inactive”.
Same read-out and setting: the result for `CCCCCCCCOc1ccc(C(=O)O)cc1` reads “inactive”.
In the case of `Oc1c(I)cc(I)c2cccnc12`, the Potency entry was “inactive”.
Still for that read-out and setting: the result for `Cc1cc(O)ccc1O` reads “inactive”.
For the compound `c1csc(SSc2cccs2)c1`, the Potency was 43.3 µM (active).
Consider `O=C1c2ccccc2C(=O)c2c(O)c(O)cc(O)c21`, for which the Potency result is “inactive”.
For the compound `O=C1Cc2cc(Cl)ccc2N1`, the Potency result was “inactive”.
`CC(C)COCC(CN(Cc1ccccc1)c1ccccc1)N1CCCC1` (stereo not drawn): the Potency is 18.8 µM (active).
Regarding `C=CC(=O)[O-].C=CC(=O)[O-].[Zn+2]`, the Potency entry was “inactive”.
Take `O=C(O)c1cccc(-c2noc(-c3ccccc3F)n2)c1`: the Potency entry was “inactive”.
In the case of `CC(=O)OCCN(CCOC(C)=O)c1ccc(N=Nc2ccc([N+](=O)[O-])cc2C#N)cc1`, the Potency result is “inactive”.
On to `CCc1ccccc1`, for which the Potency result was “inactive”.
With `O=C(Cn1ccnc1[N+](=O)[O-])NCCO`, the Potency result is “inactive”.
As to `O=C(/C=C/c1ccccc1)OCCc1ccccc1`, the Potency entry was “inactive”.
Same read-out and setting: the result for `CCCCN1CCCC1C(=O)Nc1c(C)cc(C)cc1C` (stereo not drawn) reads “inactive”; that for `Cc1ccc(C(C)(C)O)cc1`, “inactive”; that for `CCCCN(CCCC)C(C(N)=O)c1ccc(OC)cc1` (stereo not drawn), “inactive”.
On the same count and under the same terms, the result for `CCCCN(CCN(CCCC)C(=O)N1CCOCC1)C(=O)N1CCOCC1` reads “inactive”.

The next assay shares this target. Description: qHTS assay to identify small molecule agonists of the constitutive androstane receptor (CAR) signaling pathway (AID 1224839). Note: nearly all actives have a fitted effect of over 15% in size. Particulars: HepG2 hCAR CYP2B6-luciferase, agonist mode, 24 h; series mostly up to 92.4 µM. In outline: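 Double-stable HepG2 cells (hCAR, CYP2B6-2.2kb) seeded 4 h before compound addition. Exposure 24 h with 0.75 uM PK11195 final. Luciferase detected by ONE-Glo.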
`Cc1cc2c(OCC(CNC(C)(C)C)OC(=O)c3ccccc3)cccc2[nH]1` (stereo not drawn): the Potency result was “inactive”.
For `CC(C)(C)C(=O)C(=O)O`, the Potency entry is “inactive”.
As to `O=[N+]([O-])c1cc(C2CCCCC2)c(O)c([N+](=O)[O-])c1`, the Potency result was “inactive”.
Take `CN1CCCC(n2nc(Cc3ccc(Cl)cc3)c3ccccc3c2=O)CC1` (stereo not drawn): the Potency entry is “inactive”.
Consider `Clc1cc(Cl)nc(Cl)n1`, for which the Potency entry was “inactive”.
For the compound `O=C1NCCN1CCO`, the Potency entry was “inactive”.
On to `c1csc(SSc2cccs2)c1`, for which the Potency entry was “inactive”.
On the same count and under the same terms, the result for `CC(C)COCC(CN(Cc1ccccc1)c1ccccc1)N1CCCC1` (stereo not drawn) reads “inactive”; that for `C=CC(=O)[O-].C=CC(=O)[O-].[Zn+2]`, “inactive”; that for `Nc1nnc(-c2ccc([N+](=O)[O-])o2)o1`, “inactive”.
On to `O=C(O)c1cccc(-c2noc(-c3ccccc3F)n2)c1`, for which the Potency was 0.0075 µM (active).
Turning to `CCc1ccccc1`, the Potency result is “inactive”.
Still for that read-out and setting: the result for `C=C(C)[C@@H]1CCC2=CCC[C@@H](C)[C@]2(C)C1` reads “inactive”; that for `O=C(Cn1ccnc1[N+](=O)[O-])NCCO`, “inactive”.
In the case of `C[C@@H]1CN(CCCn2c3ccccc3c3ccccc32)C[C@H](C)N1`, the Potency is 2.11 µM (active).
For `CCCCN1CCCC1C(=O)Nc1c(C)cc(C)cc1C` (stereo not drawn), the Potency was 29.8 µM (active).
Regarding `Cc1ccc(C(C)(C)O)cc1`, the Potency result is “inactive”.
With `CCCCN(CCN(CCCC)C(=O)N1CCOCC1)C(=O)N1CCOCC1`, the Potency entry was “inactive”.
For `OCCN1CCN(CCCN2c3ccccc3Sc3ccc(Cl)cc32)CC1`, the Potency entry is “inactive”.

(Values after PubChem BioAssay (Tox21).)
